# Measurements as given in publication PMC5540273 (PLoS ONE, 2017).
# Columns and labels:
# [1] = test system: CAMK1D
# [2] = test system: CAMK1
# [3] = test system: CAMK2G
# [4] = test system: CAMKK1
# [5] = test system: T1, CDC2L1
# T1 construct: gene CDK11B
# [6] = test system: CDC2L2
# 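Note: kd values determined as follow-up on hits from a single-replicate KINOMEscan panel screen.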
smiles,measurement,setting,value
O=C1NC(=O)C(c2ccc(Cl)cc2)=C1Nc1ccc(O)cc1 [SB-340867],Kd,[1],> 10 µM
same,Kd,[2],> 10 µM
COc1cccc(CNC(=O)NC2CCN(c3ccnc(Nc4ccc(F)cc4)n3)C2)c1 (stereo not shown) [GSK1379723],Kd,[3],> 10 µM
CN1c2ccc(-c3ccc(C(N)=O)cc3)cc2-c2[nH]ncc2S1(=O)=O,Kd,[4],> 10 µM
Cc1nccc(-c2c(-c3ccc(F)cc3)ncn2CCCN2CCOCC2)n1.Cl [SB-282975],Kd,[5],> 10 µM
Cc1c(Cn2c3ccccc3n3c(=O)cc(N4CCOCC4)nc23)cccc1C(F)(F)F [GSK2306394],Kd,[5],> 10 µM
CC(=O)c1c(C)c2cnc(Nc3ccn(C)n3)nc2n(C2CCCC2)c1=O,Kd,[6],> 10 µM
